The source of these data is PubChem BioAssay AID362 (NMMLSC, 2006).

In all, about 4,300 compounds went through this assay and about 60 (1%) were called active. Many of the other results were omitted from the sample, so actives are more common in it than they were. A number with no mark means an inactive call.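 How the source made its calls: active means inhibition of labelled peptide binding to the formyl peptide receptor of at least 65%; inactive means the rest.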

The inhibition is the change of the read-out against control, counted positive when it falls.

The assay deals with fMet-Leu-Phe receptor (Homo sapiens) (UniProt P21462). Put plainly: small-molecule ligands of human FPR – U937-FPR cells, fMLFK-FITC, flow cytometry, primary screen (AID 362).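 On inhibition: plate controls were buffer control wells for no effect and unlabeled fMLFF blocking peptide for full effect; higher means less cell fluorescence so more probe displaced.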 As to conditions: fMLFK-FITC displacement; active compounds read high, concentration not given here. For orientation: In flow cytometry, cells or beads pass a laser one at a time.
Sequence of fMet-Leu-Phe receptor (Homo sapiens) (P21462 whole entry, looked up): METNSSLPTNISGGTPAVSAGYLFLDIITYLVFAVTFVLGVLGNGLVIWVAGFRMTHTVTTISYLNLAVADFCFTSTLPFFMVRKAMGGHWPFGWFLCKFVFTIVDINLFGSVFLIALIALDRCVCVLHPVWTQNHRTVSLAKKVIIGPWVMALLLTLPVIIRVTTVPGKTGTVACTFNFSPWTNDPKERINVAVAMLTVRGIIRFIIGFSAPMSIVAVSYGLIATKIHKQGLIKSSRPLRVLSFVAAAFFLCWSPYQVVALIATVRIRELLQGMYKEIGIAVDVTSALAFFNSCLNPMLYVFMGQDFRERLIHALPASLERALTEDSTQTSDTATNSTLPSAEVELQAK
`CC(=O)N1CCc2cc(S(=O)(=O)NC(C(=O)Nc3ccccn3)C(C)C)ccc21` (stereo unspecified): the inhibition entry is “inactive”. The figure for `COCCOC(=O)C1=C(C)NC2=C(C(=O)C(C(=O)OC)C(C)C2)C1c1ccc(OC)cc1` (stereo unspecified) is 16.7%; for `CCCOc1cc(OCCC)c2c3c(c(=O)oc2c1)CCCC3` it is 7.1%; for `O=C(CSc1nc2ccccc2c(=O)n1CC1CCC(C(=O)NCc2ccco2)CC1)NCCC1=CCCCC1` (stereo unspecified) it is 7.9%. Turning to `CCCOc1ccc(C2NC(=O)NC(C)=C2C(=O)OCC(C)CCC)cc1` (stereo unspecified), the inhibition entry was “inactive”. The value for `Cc1cc(C)c(S(=O)(=O)NCC2CCC(C(=O)NCCc3ccc(Cl)cc3)CC2)c(C)c1` (stereo unspecified) was 18.5%. The value for `O=c1oc2cc(O)ccc2c2c1CCCC2` was “inactive”. The entry for `CCOC(=O)C1CCC(CN(Cc2ccccc2C)S(=O)(=O)c2cccc(C(F)(F)F)c2)CC1` (stereo unspecified) is “inactive”; for `CCOC(=O)C1CCC(CN(Cc2ccc(Cl)cc2)S(=O)(=O)c2ccc([N+](=O)[O-])cc2)CC1` (stereo unspecified) it is “inactive”; for `CCCCCOC(=O)c1cccc(N2C(=O)C3C4CCC(C4)C3C2=O)c1` (stereo unspecified) it is “inactive”.

Turning to `CCOc1cc(C2C(C(=O)OC3CCCCCC3)=C(C)NC3=C2C(=O)CC(C)(C)C3)cc([N+](=O)[O-])c1O` (stereo unspecified), the inhibition is 40.2%. In the case of `CC(C)CC(C(=O)OCC(=O)c1ccc(Cl)cc1)N1C(=O)c2ccccc2C1=O` (stereo unspecified), the inhibition entry is “inactive”. As for `CC1CCc2c(sc(NC(=O)C3CCCCC3C(=O)O)c2C(=O)OC(C)C)C1` (stereo unspecified), the inhibition was 3%.

In the case of `COC(=O)CC/C(O)=C1\C(=O)CC(C)(C)CC1=NCCc1ccc(OC)c(OC)c1`, the inhibition is 3.2%. `CCOC(=O)c1c(NC(=O)C2C3C=CC(CC3)C2C(=O)O)sc2c1CCCC2` (stereo unspecified): the inhibition was 4.5%. As for `CC(C)Cn1cc(C(=O)NCc2ccco2)c2c3ccccc3n(C)c2c1=O`, the inhibition result is “inactive”. Turning to `CCOC(=O)c1c(NC(=O)C2C3CCC(C3=C(C)C)C2C(=O)O)sc2c1CCCCCCC2` (stereo unspecified), the inhibition is 95.1% (active). Turning to `CCCc1cc(=O)oc2cc(OC(C)=O)cc(OC(C)=O)c12`, the inhibition is 77.3% (active).

Take `CCOc1cc(C2C3=C(CC(C)(C)CC3=O)OC3=C2C(=O)CC(C)(C)C3)ccc1OC(=O)c1cccc(C)c1`: the inhibition result is “inactive”. The value for `CCSCCOC(=O)C1=C(C)NC2=C(C(=O)C(C(=O)OC)C(C)C2)C1c1c(F)cccc1Cl` (stereo unspecified) was “inactive”; that for `CC1=C(C(=O)OC2CCCCC2)C(c2ccc(Cl)c([N+](=O)[O-])c2)C2=C(CCCC2=O)N1` (stereo unspecified) was “inactive”; that for `CCCN(CCC)CCNC(=O)c1cn(CC(C)C)c(=O)c2cc(OC)c(OC)cc12` was “inactive”. The figure for `CCOCCOC(=O)C1=C(C)NC2=C(C(=O)C(C(=O)OC)C(C)C2)C1c1cccc(Cl)c1` (stereo unspecified) is 30.9%; for `CC(=O)N1CCCc2cc(S(=O)(=O)NC(C(=O)Nc3nc4ccc(C)cc4s3)C(C)C)ccc21` (stereo unspecified) it is “inactive”. The value for `COc1ccc(C(=O)COC(=O)C(CC(C)C)N2C(=O)c3ccccc3C2=O)cc1` (stereo unspecified) was “inactive”. `CCc1cc2c(=O)c(Oc3ccccc3)c(C(F)(F)F)oc2cc1OC(C)=O`: the inhibition was 121% (active). Regarding `COC(=O)c1c(-c2ccccc2)csc1NC(=O)C1CCCCC1C(=O)O` (stereo unspecified), the inhibition entry was “inactive”. The value for `O=C(NC1(C(F)(F)F)C(=O)Nc2c1c(=O)[nH]c(=O)n2-c1ccc(F)cc1)c1ccccc1Cl` (stereo unspecified) was 11%. The value for `CCN(CC)CCOC(=O)NCC1CC(C(C)=O)C1(C)C` (stereo unspecified) was 8.3%; that for `CCCCNC(=O)C1CCN(S(=O)(=O)N(CC(C)C)CC(C)C)CC1` was “inactive”; that for `COc1ccc(N(CC(=O)N2CC3CC(C2)c2cccc(=O)n2C3)S(=O)(=O)c2c(C)noc2C)cc1` (stereo unspecified) was “inactive”. The entry for `CCOC(=O)c1cc2c(=O)n3ccccc3nc2n(CC(C)C)c1=NC(=O)c1ccc(C(F)(F)F)cc1` is “inactive”; for `CCc1cc(=O)oc2cc(OCC(=O)OC)c(Cl)cc12` it is “inactive”. With `COc1ccc(N2C(=O)C3C4C=CC(C4)C3C2=O)cc1OC` (stereo unspecified), the inhibition result is “inactive”. The value for `CC1(C)CC(=O)C(C(c2cccc(OCc3ccccc3)c2)C2C(=O)CC(C)(C)CC2=O)C(=O)C1` was 91.9% (active); that for `CCC(C)C(Nc1ncnc2sc3c(c12)CCC3)C(=O)O` (stereo unspecified) was 0.8%. The value for `COC(=O)C1C(=O)C2=C(CC1C)NC(C)=C(C(=O)OCCOC(C)C)C2c1ccc(OC)cc1` (stereo unspecified) was 76.1% (active); that for `CCOc1ccc(CCNC(=O)c2cn(CC(C)C)c(=O)c3cc(OC)c(OC)cc23)cc1OCC` was “inactive”.

For the molecule `CC(C)C(C(=O)O)N1C(=O)c2cccc([N+](=O)[O-])c2C1=O` (stereo unspecified), the inhibition was 17.7%.

As for `COc1ccc(C2/C(=C(/O)c3ccc(Cl)cc3)C(=O)C(=O)N2CC(C)C)c(OC)c1` (stereo unspecified), the inhibition was 31.1%. As for `COc1ccccc1C1/C(=C(\O)c2ccc(F)cc2)C(=O)C(=O)N1CCCCCC(=O)O` (stereo unspecified), the inhibition was 11.2%. Turning to `COc1ccc(C2/C(=C(\O)c3ccc(F)cc3)C(=O)C(=O)N2CCCCCC(=O)O)c(OC)c1` (stereo unspecified), the inhibition is 23.3%. The entry for `CCOC(=O)C1C(c2cccc([N+](=O)[O-])c2)NC(=O)NC1(O)C(F)(F)F` (stereo unspecified) is “inactive”; for `CCN(C(=O)c1cccc(F)c1)c1ccc(C(O)(C(=O)OC)C(F)(F)F)cc1` (stereo unspecified) it is 85.1% (active). The value for `COc1ccc2nc(NC(=O)C(NS(=O)(=O)c3ccc4c(c3)CCN4C(C)=O)C(C)C)sc2c1` (stereo unspecified) was “inactive”; that for `CCCc1cc2c(=O)c(-c3nc(C)cs3)c(C)oc2cc1OC(C)=O` was 72.7% (active); that for `CC1(C)CC(=O)C2=C(C1)OC(N)=C(C#N)C2c1ccc(Cl)cc1` (stereo unspecified) was 7.6%. Turning to `CCc1cc2c(=O)c(-c3nc4ccccc4n3C)c(C(F)(F)F)oc2cc1O`, the inhibition result was “inactive”.

Consider `COCCOC(=O)C1=C(C)NC2=C(C(=O)C(C(=O)OC)C(C)C2)C1c1cccc(O)c1` (stereo unspecified), for which the inhibition was 4.6%. The value for `CCOc1ccc(C2C3=C(CC(C)(C)CC3=O)Nc3[nH]n(-c4ccccc4)c(=O)c32)cc1` (stereo unspecified) was 76% (active); that for `O=S(=O)(NC1CCCC1)c1cccc2nsnc12` was “inactive”.

Regarding `CC1(C)CC(=O)C2=C(C1)Nc1ncnn1C2c1cccc([N+](=O)[O-])c1` (stereo unspecified), the inhibition entry is “inactive”. As for `O=C1c2cccc3cccc(c23)C(=O)N1CC1CCN(C(=O)C23CC4CC(CC(C4)C2)C3)CC1`, the inhibition result is “inactive”. Regarding `CCCCCCc1cc2c3c(c(=O)oc2cc1OCC(C)=O)CCC3`, the inhibition is 5.4%. The value for `CCOc1cc2c(C(=O)N3CCN(c4ccccn4)CC3)cn(CC(C)C)c(=O)c2cc1OCC` was 3.9%; that for `COc1ccc(C2C(C(=O)OC3CCCCC3)=C(C)NC3=C2C(=O)CC(c2ccc(Cl)cc2)C3)cc1OC` (stereo unspecified) was 77.5% (active). The value for `CCOC(=O)CSc1nc2ccccc2c(=O)n1CC1CCC(C(=O)NCCc2ccccc2)CC1` (stereo unspecified) was “inactive”. With `CCOC(=O)c1c(NC(=O)C2C3CCC(C3)C2C(=O)O)sc(C)c1-c1ccc(C(C)(C)C)cc1` (stereo unspecified), the inhibition is 63.6%. As for `O=c1oc2cc(O)cc(O)c2c2c1CCC2`, the inhibition was 81.6% (active). The value for `COc1c(OC(C)=O)ccc(C2Nc3ccc4ccccc4c3C3=C2C(=O)CC(C)(C)C3)c1[N+](=O)[O-]` (stereo unspecified) was “inactive”; that for `Cc1sc(NC(=O)C2C3CCC(C3)C2C(=O)O)c(C(N)=O)c1-c1ccc(C(C)(C)C)cc1` (stereo unspecified) was 82% (active). For the molecule `CC1(C)CC(=O)C2=C(C1)Nc1[nH]n(-c3ccccc3)c(=O)c1C2c1cccs1` (stereo unspecified), the inhibition is 50.9%. The figure for `CCCCCCc1cc2c3c(c(=O)oc2cc1OCC(=O)O)CCCC3` is 47.7%. With `CCCCOc1cc(OCCCC)c2c3c(c(=O)oc2c1)CCCC3`, the inhibition result was “inactive”. As to `COc1cc2c(C(=O)N(C)c3cccc(C(F)(F)F)c3)cn(CC(C)C)c(=O)c2cc1OC`, the inhibition entry is “inactive”. The entry for `COc1ccc(C(=O)NCC2(c3ccc(OC)c(OC)c3)CCCC2)cc1` is “inactive”; for `CC(C)c1ccc(C2C3=C(CC(C)(C)CC3=O)Nc3[nH]n(-c4ccccc4)c(=O)c32)cc1` (stereo unspecified) it is 57%.

As for `CC(=O)c1ccc(N2CCN(C(=O)c3cn(CC(C)C)c(=O)c4c3c3ccccc3n4C)CC2)cc1`, the inhibition was 2.2%.

`CCOC(=O)C1CCC(CN(Cc2cccc(Br)c2)S(=O)(=O)c2cccc(C(F)(F)F)c2)CC1` (stereo unspecified): the inhibition entry is “inactive”. Regarding `CCCc1cc2c(=O)c(-c3ccc(C(=O)OCC)o3)c(C(=O)OCC)oc2cc1OC(C)=O`, the inhibition was 96% (active). In the case of `CC1CC(C)CN(C(=O)c2cn(C3CCCC3)c(=O)c3c2c2ccccc2n3C)C1` (stereo unspecified), the inhibition result is “inactive”. For the molecule `CC(c1ccccc1)N1C(=O)/C(=C/c2c(N3CCCCC3)nc3ccccn3c2=O)SC1=S` (stereo unspecified), the inhibition result is “inactive”.

As to `CCOC(=O)c1c(NC(=O)C2CCCCC2C(=O)O)sc2c1CCC(C(C)(C)C)C2` (stereo unspecified), the inhibition is 71.7% (active).

As for `CCCCOc1cc(OCCCC)c2c3c(c(=O)oc2c1)CCC3`, the inhibition was 92.8% (active). The value for `CCC(C)C(NC(=O)C(CC(=O)OCc1ccccc1)NC(=O)OC(C)(C)C)C(=O)NC(Cc1ccccc1)C(N)=O` (stereo unspecified) was “inactive”; that for `CCOC(=O)C1=C(C)C2C3C(=O)N(c4cccc5ccccc45)C(=O)C3C1(C)C1C(=O)N(c3cccc4ccccc34)C(=O)C21` (stereo unspecified) was 13.4%; that for `Cc1cc(NC(=O)C2CCCCC2C(=O)O)nn1Cc1ccc(Cl)cc1` (stereo unspecified) was 3%. With `CC(C)(C)c1cc(NS(=O)(=O)c2ccccc2[N+](=O)[O-])cc(C(C)(C)C)c1O`, the inhibition was 9.2%. Turning to `CCOCCOC(=O)C1=C(C)NC2=C(C(=O)C(C(=O)OC)C(C)C2)C1c1ccc(OC)c(O)c1` (stereo unspecified), the inhibition was 23.5%.

Turning to `CCCOC(=O)C1=C(C)NC2=C(C(=O)C(C(=O)OC)C(C)C2)C1c1ccc(N(C)C)cc1` (stereo unspecified), the inhibition is 23.6%.

Take `CC(C)C(C(=O)O)n1c(O)c(C2=c3ccccc3=NC2=O)sc1=S` (stereo unspecified): the inhibition is 106% (active). The figure for `CC1(C)CC(=O)C(C(C2=C(O)CC(C)(C)CC2=O)c2cccc(O)c2O)C(=O)C1` (stereo unspecified) is 57%. The value for `COc1ccc(OC)c(C2/C(=C(/O)c3ccc(C)cc3)C(=O)C(=O)N2CC(C)C)c1` (stereo unspecified) was 86.7% (active); that for `CC1(C)CC(=O)C2=C(C1)Nc1[nH]n(-c3ccccc3)c(=O)c1C2c1ccccc1Cl` (stereo unspecified) was 70.6% (active); that for `CCCc1cc(-c2n[nH]c(C)c2-c2ccc(C(=O)OCC)o2)c(O)cc1O` was 10.6%. The figure for `COc1ccc(C(C2C(=O)CC(C)(C)CC2=O)C2C(=O)CC(C)(C)CC2=O)cc1COCC(F)(F)F` is 34.1%. In the case of `CC1(C)CC(=O)C(C(c2ccc(Br)cc2)C2C(=O)CC(C)(C)CC2=O)C(=O)C1`, the inhibition is 74.7% (active). The value for `CC1(C)CC(=O)C(C(c2cccc([N+](=O)[O-])c2)C2C(=O)CC(C)(C)CC2=O)C(=O)C1` was 78.4% (active); that for `CC1=C(C(=O)OC2CCCCC2)C(c2cccc(O)c2)C2=C(CC(C)(C)CC2=O)N1` (stereo unspecified) was 20.5%. The value for `CC(C)Cn1cc(C(=O)N2CC(C)CC(C)C2)c2c3ccccc3n(C)c2c1=O` (stereo unspecified) was 5.3%; that for `COc1ccc(C2/C(=C(/O)c3ccc(C)cc3)C(=O)C(=O)N2CC(C)C)c(OC)c1` (stereo unspecified) was 52.9%.
